BH1578 lux ind: inducers of Vibrio cholerae quorum light production without autoinducers; activation, % at 18.7 µM; AID 588436; V. cholerae BH1578 lux reporter, luminescence, 6 h; actives 0.16% (n = 350,000); in the data active = activation mostly above about 9.7%, no sharp cut-off; inconclusive = no clear call, values can overlap the other calls; inactive = mostly below about 3.7%
PfHsp40 yeast: restores yeast growth despite PfHsp40 toxicity | S. cerevisiae expressing PfHsp40, growth rescue, ATP luminescence | growth rescue, % at 12.5 µM | actives 0.68% (n = 340,000); in the data active = growth rescue above about 28%, passing the limit was not always enough; inconclusive = no clear call, values can overlap the other calls;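 note: yeast W303a lacking pdr1 and pdr3 grown in galactose medium; growth measured after three days at 30 °C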
Mtb hypoxia inh: Mtb hypoxia fluorescent reporter inhibition; actives 0.1% (n = 300,000); fluorescence inhibition, % (concentration not given with the values); AID 1159583; M. tuberculosis hypoxia-regulated fluorescent reporter, fluorescence; in the data active = fluorescence inhibition mostly above about 23%, no sharp cut-off; inactive = mostly below about 17%
CCHF vOTU inh-1: CCHFV vOTU protease inhibition; actives 0.55% (n = 370,000); Pep-AMC fluorescence; inhibition, % at 11.5 µM; note: 0% = vehicle wells with enzyme and 100% = no enzyme wells
Sa RN4220 lethal: S. aureus RN4220 growth inhibition; actives 0.33% (n = 330,000); inhibition, % (test concentration not listed); OD600, 16 h; in the data active = inhibition above about 85%;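 note: plate controls were untreated cells for no effect and reference antibiotic for full effect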
Sa ugtP lethal: kills S. aureus RN4220 lacking UgtP. S. aureus RN4220 ugtP deletion, OD600 growth, 16 h. growth inhibition, % (no concentration beside the values). actives 0.54% (n = 330,000). AID 1259309; in the data active = growth inhibition above about 68%;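 note: plate controls were untreated wells for no effect and antibiotic for full effect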
CCHF vOTU inh-2: confirmation of CCHF virus vOTU protease inhibitors. inhibition, % at 11.5 µM. shares compounds with CCHF vOTU inh-1. Recombinant CCHFV vOTU, Pep-AMC fluorescence. actives 17% (n = 1,900)
* marks the source's active call; other numbers are inactive results; i = inactive; ? = inconclusive; . = no result given. The list is not random: actives were taken first. Their share in the collection is about 1.7%. Cut-off read from the data, not from the text of the source, unless noted: active = inhibition above about 30%; inactive = the rest.

SMILES	BH1578 lux ind	PfHsp40 yeast	Mtb hypoxia inh	CCHF vOTU inh-1	Sa RN4220 lethal	Sa ugtP lethal	CCHF vOTU inh-2
CCOCCCNC1=C(Cl)C(=O)c2ccccc2C1=O	-1	0	-12	46*	29	13	60*
COc1ccc(C)cc1S(=O)(=O)N(C)CC(=O)Nc1ccc2c(c1)OCO2	i	0	14	30*	0	-2	0
COc1ccccc1-c1sc2cc3c(cc2c1-c1ccc(O)cc1)OCO3	0	?	10	30*	-18	56	-2
O=C(NC(=S)Nc1ccccc1N1CCCC1)c1ccccc1Br	2	0	.	34*	.	.	30*
CCCCCCCCN1C(=O)[C@H](CC(=O)N2CCCCC2)C[C@@]2(C(=O)OC)CC(C)(C)CC=C12	.	.	.	33*	.	.	13
CC1(C(=O)NCc2cccc(C(F)(F)F)c2)CCN1CCc1ccccc1 (stereo not given)	i	.	.	31*	.	.	3
Cn1nc(-c2ccccn2)nc2c(=O)n(C)c(=O)nc1-2	i	0	-2	102*	6	7	104*
CN(C)c1ccc(/C=N/NC(=O)c2cc(=O)[nH]c3ccccc23)cc1	3	-1	.	32*	.	.	3
CCN1C(=O)NC(c2ccccc2)C(C(=O)OC)C1C (stereo not given)	.	.	11	.	9	13	.
O=C(CSc1ccc(-c2ccccc2)nn1)NC1CCCCC1	0	0	-3	5	0	4	.
CC(C)C[C@@H](CN1CCC[C@@H]1CN1C(=S)NC[C@@H]1Cc1ccccc1)N1C[C@H](Cc2ccc(O)cc2)N(CC2CCCCC2)C1=S	.	.	.	30*	.	.	-12
O=c1[nH]c(=S)n(Cc2ccc(F)cc2)c(O)c1C=NCc1ccc2c(c1)OCO2	0	0	10	-4	4	-6	.
CN(C)CC=C(c1ccc(Br)cc1)c1cccnc1	.	.	-1	.	9	-5	.
CCOc1ccc(CCN2C(=O)C(=O)N([C@@H](CC(C)C)CN3CCC[C@H]3CN3C(=O)C(=O)NC[C@@H]3Cc3ccc(O)cc3)C[C@@H]2Cc2ccccc2)cc1	.	.	.	30*	.	.	-9
COc1ccc(-n2[nH]c(C)cc2=O)cc1	0	-1	5	33*	-8	-8	-27
Cc1cc(S(N)(=O)=O)ccc1N=Cc1c(O)n(-c2ccccc2)c(=O)[nH]c1=O	i	-1	8	8	9	-5	.
COc1ccc(C(=O)Nc2nnc(C3=COCCO3)o2)cc1	i	-1	-9	8	0	-6	.
CCN1CCN(c2oc(-c3ccccc3C)nc2S(=O)(=O)c2ccccc2)CC1	-2	0	7	35*	2	8	4
CCCCn1c(N)c(N(CCC(C)C)C(=O)CC2CCCCC2)c(=O)[nH]c1=O	-1	1	0	-8	2	2	.
Cc1ccc(S(=O)(=O)NN=C(c2ccccc2)c2cccs2)cc1	i	.	.	32*	.	.	-3
COCCNC(=O)CC(=O)NN=Cc1cccc(C(=O)OC)c1	.	.	7	.	4	11	.
CN(CCCC1CCCC1)C(=O)c1cc(COc2c(F)cccc2F)on1	-1	3	3	3	7	5	.
CC[C@@H]1C=C(C(=O)O)[C@H](c2ccc(C)cc2)N1S(=O)(=O)c1ccc(C)cc1	i	-1	-3	-1	6	12	.
C=CCOc1ccc(C(c2c(C(=O)O)[nH]c3ccccc23)c2c(C(=O)O)[nH]c3ccccc23)cc1	-8	23	17	51*	25	3	-2
COc1ccc(-c2cccc(C(=O)Nc3ccc(C)cc3)c2)cc1	i	1	15	31*	4	2	-4
SMILES	BH1578 lux ind	PfHsp40 yeast	Mtb hypoxia inh	CCHF vOTU inh-1	Sa RN4220 lethal	Sa ugtP lethal	CCHF vOTU inh-2
COc1ccc(-c2cc(=O)n(CCC#N)[nH]2)cc1	3	0	18	62*	2	3	-27
CCc1ccc(S(=O)(=O)Nc2ccc(O)c3ccccc23)cc1	i	0	.	62*	.	.	-16
Cc1ccc(S(=O)c2ccc([N+](=O)[O-])c3nonc23)cc1 (stereo not given)	i	.	.	32*	.	.	18
CCN(CC(=O)Nc1cc(Cl)ccc1C)C(=O)C1CCN(c2ncnc3sc(C)c(C)c23)CC1	-5	.	.	9	.	.	.
Cn1ccc2c(N(Cc3ccccc3)Cc3ccccc3)cc3c(c21)C1CCC3O1 (stereo not given)	.	.	.	44*	.	.	-21
CC(NC(=O)c1ccc(Cl)cc1)C(=O)NCCc1ccc(S(N)(=O)=O)cc1 (stereo not given)	.	.	4	.	2	-3	.
CCCCOc1ccc(C(=O)N/C(=C/C=C/c2ccccc2)C(=O)NC)cc1	0	1	6	31*	3	8	-3
CCOC(=O)C(N=Nc1c(C)n(C)n(-c2ccccc2)c1=O)=C(O)c1ccccc1	.	.	10	.	5	-8	.
Cc1ccc(-n2c3nc(=O)[nH]c(=O)c-3cc3cc([N+](=O)[O-])ccc32)cc1C	0	1	.	31*	-3	1	-4
C=CC[C@@H](CC(=O)N(CCO)Cc1ccccc1)C(=O)N[C@H](COC(=O)[C@@H](CC=C)CC(=O)OC(C)(C)C)Cc1ccccc1	i	11	-3	37*	2	-11	21
CSCCC(Nc1ncnc2sc(C)c(C)c12)C(=O)O (stereo not given)	.	.	3	.	3	-1	.
O=C(OCC(=O)N1CCc2ccccc21)c1ccc([N+](=O)[O-])o1	i	?	21	40*	8	8	-6
O=S(=O)(NN=Cc1ccc(N2CCOCC2)cc1)c1ccccc1	.	.	12	.	4	2	.
C=CCN1C(=O)c2ccc(C(=O)OCC(=O)Nc3ccccc3OC)cc2C1=O	i	-1	7	32*	5	4	-23
CCn1ncc(C=NN=C2CCC3C4CCc5cc(O)ccc5C4CCC23C)c1C (stereo not given)	.	.	.	.	-1	-4	.
CCOC(=O)/C(=N\Nc1ccc(C(C)=O)cc1)c1csc(Nc2ccccc2)n1	2	0	.	1	.	.	.
CC(C)(C)C(=O)Nc1ccc(Sc2ccc([N+](=O)[O-])cc2)cc1	0	6	0	5	-11	-37	.
CC(=O)N1CCOc2ccc(S(=O)(=O)Nc3cccc(C)c3)cc21	i	-2	0	31*	8	4	7

Bioassay records: PubChem, several laboratories
